Test results published in PubChem BioAssay AID1159580 (chemical genetic matrix, 2015).
“And” between values parts separate entries of the source, which are not always exact repeats. Identical values can stand only once. About 2,000 (36%) of roughly 5,500 compounds were called active. Not shown: some 18% with an inconclusive outcome. Rule as the data show it: active = normalized growth mostly below about 0.91 (no sharp cut-off); inconclusive = no clear call, values can overlap the other calls; inactive = mostly above about 0.92. The list shows a part of the results. Some structures have more than one record in an assay (separate samples or runs), and their calls can disagree.

Experiment: chemical genetic growth profiling, strain panel (AID 1159580);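 also: tested at 20 µM; growth read once vehicle control cultures reached saturation at 30 °C; 1 = growth at the plate median or of vehicle wells; lower values mean less growth of the strain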
Conditions: growth OD

Measured: normalized growth

O=c1cc(-c2ccccc2)oc2cc(O)cc(O)c12
inactive: S. cerevisiae deletion strains, locus YJR075W, strain HOC1, stronger effect = lower value 0.924 | S. cerevisiae deletion strains, locus YKL068W, stronger effect = lower value 0.943 | S. cerevisiae deletion strains, locus YKL190W, strain CNB1, stronger effect = lower value 0.941 | S. cerevisiae deletion strains, locus YLL001W, strain dnm1, stronger effect = lower value 0.94 and 0.905 | S. cerevisiae deletion strains, locus YLR039C, strain RIC1, stronger effect = lower value 0.715 | S. cerevisiae deletion strains, locus YLR058C, strain SHM2, stronger effect = lower value 0.965 | S. cerevisiae deletion strains, locus YLR102C, strain apc9, stronger effect = lower value 0.947 | S. cerevisiae deletion strains, locus YLR262C, strain YPT6, stronger effect = lower value 0.684 | S. cerevisiae deletion strains, locus YLR330W, strain CHS5, stronger effect = lower value 0.972 | S. cerevisiae deletion strains, locus YLR342W, strain FKS1 (second series), stronger effect = lower value 0.862 | S. cerevisiae deletion strains, locus YLR370C, strain arc18, stronger effect = lower value 0.958 and 0.933 | S. cerevisiae deletion strains, locus YLR371W, strain rom2, stronger effect = lower value 0.951 | S. cerevisiae deletion strains, locus YLR384C, strain iki3, stronger effect = lower value 0.938 and 0.931 | S. cerevisiae deletion strains, locus YML016C, strain PPZ1, stronger effect = lower value 0.985 | S. cerevisiae deletion strains, locus YML120C, strain ndi1, stronger effect = lower value 0.944 and 0.942 | S. cerevisiae deletion strains, locus YML124C, strain tub3, stronger effect = lower value 0.952 | S. cerevisiae deletion strains, locus YMR078C, strain ctf18, stronger effect = lower value 0.928 | S. cerevisiae deletion strains, locus YMR125W, strain sto1, stronger effect = lower value 0.929 and 0.907 | S. cerevisiae deletion strains, locus YMR129W, stronger effect = lower value 0.94 | S. cerevisiae deletion strains, locus YMR223W, strain ubp8, stronger effect = lower value 0.906 | S. cerevisiae deletion strains, locus YMR263W, strain SAP30, stronger effect = lower value 0.927 | S. cerevisiae deletion strains, locus YNL067W, strain RPL9B, stronger effect = lower value 0.898 | S. cerevisiae deletion strains, locus YNL128W, strain TEP1, stronger effect = lower value 0.972 | S. cerevisiae deletion strains, locus YNL153C, strain GIM3, stronger effect = lower value 0.931 | S. cerevisiae deletion strains, locus YNL183C, strain NPR1, stronger effect = lower value 0.894 | S. cerevisiae deletion strains, locus YNL250W, strain rad50, stronger effect = lower value 0.925 | S. cerevisiae deletion strains, locus YNL322C, strain KRE1, stronger effect = lower value 0.978 | S. cerevisiae deletion strains, locus YNR049C, strain mso1, stronger effect = lower value 0.966 and 0.944 | S. cerevisiae deletion strains, locus YNR052C, strain pop2, stronger effect = lower value 0.944 | S. cerevisiae deletion strains, locus YOL006C, strain TOP1, stronger effect = lower value 0.686 | S. cerevisiae deletion strains, locus YOL012C, strain htz1 0.62 | S. cerevisiae deletion strains, locus YOR001W, strain rrp6, stronger effect = lower value 0.941 and 0.903 | S. cerevisiae deletion strains, locus YOR061W, strain CKA2, stronger effect = lower value 0.98 | S. cerevisiae deletion strains, locus YOR069W, strain VPS5, stronger effect = lower value 0.988 | S. cerevisiae deletion strains, locus YOR080W, strain dia2, stronger effect = lower value 0.97 and 0.934 | S. cerevisiae deletion strains, locus YOR136W, strain idh2, stronger effect = lower value 0.968 | S. cerevisiae deletion strains, locus YOR231W, strain MKK1, stronger effect = lower value 0.905 | S. cerevisiae deletion strains, locus YOR265W, strain rbl2, stronger effect = lower value 0.947 and 1.01 | S. cerevisiae deletion strains, locus YOR316C, strain cot1, stronger effect = lower value 0.945 | S. cerevisiae deletion strains, locus YPL055C, strain LGE1, stronger effect = lower value 0.91 | S. cerevisiae deletion strains, locus YPL106C, strain sse1, stronger effect = lower value 0.911 and 0.879 | S. cerevisiae deletion strains, locus YPL241C, strain CIN2, stronger effect = lower value 0.985 | S. cerevisiae deletion strains, locus YPL256C, strain CLN2, stronger effect = lower value 0.891 | S. cerevisiae deletion strains, locus YPR119W, strain clb2, stronger effect = lower value 0.937 | S. cerevisiae deletion strains, locus YPR141C, strain kar3, stronger effect = lower value 0.942 | S. cerevisiae deletion strains, locus YPR167C, strain met16, stronger effect = lower value 0.947 | S. cerevisiae deletion strains, strain wtn01, stronger effect = lower value 0.912 | S. cerevisiae strains, strain wild type, stronger effect = lower value 0.956
0.901 (inactive) and 0.85 (active): S. cerevisiae deletion strains, locus YOR290C, strain snf2, stronger effect = lower value
0.926 (inactive) and 0.776 (active): S. cerevisiae deletion strains, locus YPL078C, strain atp4, stronger effect = lower value
0.912 (inactive) and 0.807 (active): S. cerevisiae deletion strains, locus YOR083W, strain WHI5, stronger effect = lower value
0.946 (inactive) and 0.915 (active): S. cerevisiae deletion strains, locus YLL041C, strain sdh2, stronger effect = lower value
0.943 (inactive) and 0.912 (active): S. cerevisiae deletion strains, locus YKR091W, strain srl3, stronger effect = lower value
0.946 (inactive) and 0.903 (active): S. cerevisiae deletion strains, locus YLR342W, strain FKS1, stronger effect = lower value
0.944 (inactive) and 0.828 (active): S. cerevisiae deletion strains, locus YLR221C, strain rsa3, stronger effect = lower value
0.97 (inactive) and 0.877 (active): S. cerevisiae deletion strains, locus YNL322C, strain KRE1 (second series), stronger effect = lower value
0.934 (inactive) and 0.871 (active): S. cerevisiae deletion strains, locus YMR231W, strain pep5, stronger effect = lower value
0.943 (inactive) and 0.867 (active): S. cerevisiae deletion strains, locus YLR027C, strain aat2, stronger effect = lower value
0.957 (inactive) and 0.875 (active): S. cerevisiae deletion strains, locus YOR070C, strain gyp1, stronger effect = lower value
0.954 (inactive) and 0.871 (active): S. cerevisiae deletion strains, locus YNL209W, strain ssb2, stronger effect = lower value
0.97 (inactive) and 0.818 (active): S. cerevisiae deletion strains, locus YNL248C, strain rpa49, stronger effect = lower value
0.94 (inactive) and 0.912 (active): S. cerevisiae deletion strains, locus YKR026C, strain gcn3, stronger effect = lower value
active: S. cerevisiae deletion strains, locus YKL009W, strain mrt4, stronger effect = lower value 0.667 | S. cerevisiae deletion strains, locus YKL085W, strain MDH1 (second series), stronger effect = lower value 0.888 | S. cerevisiae deletion strains, locus YKL085W, strain MDH1, stronger effect = lower value 0.888 | S. cerevisiae deletion strains, locus YKR001C, strain vps1, stronger effect = lower value 0.813 | S. cerevisiae deletion strains, locus YLR113W, strain HOG1, stronger effect = lower value 0.831 | S. cerevisiae deletion strains, locus YLR262C, strain YPT6 (second series), stronger effect = lower value 0.677 and 0.514 | S. cerevisiae deletion strains, locus YLR268W, strain sec22, stronger effect = lower value 0.837 | S. cerevisiae deletion strains, locus YLR320W, strain mms22, stronger effect = lower value 0.837 and 0.73 | S. cerevisiae deletion strains, locus YLR418C, strain cdc73, stronger effect = lower value 0.761 | S. cerevisiae deletion strains, locus YML032C, strain rad52, stronger effect = lower value 0.87 | S. cerevisiae deletion strains, locus YMR058W, strain fet3, stronger effect = lower value 0.893 and 0.653 | S. cerevisiae deletion strains, locus YMR205C, strain PFK2, stronger effect = lower value 0.87 and 0.693 | S. cerevisiae deletion strains, locus YMR307W, strain GAS1, stronger effect = lower value 0.551 | S. cerevisiae deletion strains, locus YNL071W, strain lat1, stronger effect = lower value 0.891 and 0.727 | S. cerevisiae deletion strains, locus YNL233W, strain BNI4, stronger effect = lower value 0.869 | S. cerevisiae deletion strains, locus YNL271C, strain bni1, stronger effect = lower value 0.904 | S. cerevisiae deletion strains, locus YNL298W, strain CLA4, stronger effect = lower value 0.893 | S. cerevisiae deletion strains, locus YNL307C, strain MCK1, stronger effect = lower value 0.834 | S. cerevisiae deletion strains, locus YOL147C, strain pex11, stronger effect = lower value 0.929 | S. cerevisiae deletion strains, locus YOR144C, strain elg1, stronger effect = lower value 0.932 | S. cerevisiae deletion strains, locus YOR184W, strain ser1, stronger effect = lower value 0.761 | S. cerevisiae deletion strains, locus YOR270C, strain vph1, stronger effect = lower value 0.746 and 0.518 | S. cerevisiae deletion strains, locus YPL051W, strain arl3, stronger effect = lower value 0.905 and 0.701 | S. cerevisiae deletion strains, locus YPR163C, strain tif3, stronger effect = lower value 0.883
0.924 (inactive) and 0.838 (active): S. cerevisiae deletion strains, locus YLR258W, strain gsy2, stronger effect = lower value
0.908 (inactive) and 0.809 (active): S. cerevisiae deletion strains, locus YKL160W, strain elf1, stronger effect = lower value
0.915 (inactive) and 0.802 (active): S. cerevisiae deletion strains, locus YOR106W, strain vam3, stronger effect = lower value
0.882 (inactive) and 0.838 (active): S. cerevisiae deletion strains, locus YLR357W, strain rsc2, stronger effect = lower value
0.936 (inactive) and 0.919 (active): S. cerevisiae deletion strains, locus YLL026W, stronger effect = lower value
0.962 (inactive) and 0.886 (active): S. cerevisiae deletion strains, locus YPL240C, strain hsp82, stronger effect = lower value
